Laboratory results from PubChem BioAssay AID1159580 (chemical genetic matrix, 2015).
Out of some 5,500 compounds screened, about 2,000 (36%) were called active. Inconclusive results (about 18%) are left out. The list shows a part of the results. Values without a mark were called inactive. Rule as the data show it: active = normalized growth mostly below about 0.91 (no sharp cut-off); inconclusive = no clear call, values can overlap the other calls; inactive = mostly above about 0.92.

Assay: chemical genetic growth profiling, strain panel (AID 1159580);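 also: tested at 20 µM; growth read once vehicle control cultures reached saturation at 30 °C; 1 = growth at the plate median or of vehicle wells; lower values mean less growth of the strain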
Conditions: S. cerevisiae deletion strains, growth OD

C#CCCCCCCCCCCCC(=O)CC(O)COC(C)=O (centres undefined)
normalized growth (locus YAL013W, strain DEP1, hits give low values): 0.909 (active)
normalized growth (locus YAL021C, strain ccr4, hits give low values): 0.964
normalized growth (locus YAL026C, strain drs2, hits give low values): 0.982
normalized growth (locus YAL030W, strain snc1, hits give low values): 0.983
normalized growth (locus YBL061C, strain skt5, hits give low values): 0.977
normalized growth (locus YBR009C, strain hhf1, hits give low values): 0.991
normalized growth (locus YBR021W, strain FUR4, hits give low values): 0.91
normalized growth (locus YBR023C, strain chs3, hits give low values): 0.978
normalized growth (locus YBR171W, strain sec66, hits give low values): 0.963
normalized growth (locus YBR229C, strain ROT2, hits give low values): 0.953
normalized growth (locus YBR231C, strain swc5, hits give low values): 0.977
normalized growth (locus YBR279W, strain paf1, hits give low values): 0.986
normalized growth (locus YCL011C, strain gbp2, hits give low values): 0.936
normalized growth (locus YCL016C, strain dcc1, hits give low values): 0.984
normalized growth (locus YCL029C, strain bik1, hits give low values): 0.901 (active)
normalized growth (locus YCL061C, strain MRC1, hits give low values): 0.999
normalized growth (locus YCL069W, strain vba3, hits give low values): 0.975
normalized growth (locus YCR088W, strain abp1, hits give low values): 0.974
normalized growth (locus YDL005C, strain med2, hits give low values): 0.967
normalized growth (locus YDL035C, strain GPR1, hits give low values): 0.8 (active)
normalized growth (locus YDL040C, strain nat1, hits give low values): 0.99
normalized growth (locus YDL074C, strain BRE1, hits give low values): 0.622 (active)
normalized growth (locus YDL101C, strain DUN1, hits give low values): 0.84 (active)
normalized growth (locus YDL134C, strain PPH21, hits give low values): 0.807 (active)
normalized growth (locus YDL185W, strain tfp1, hits give low values): 0.959
normalized growth (locus YDL192W, strain arf1, hits give low values): 0.912 (active)
normalized growth (locus YDR001C, strain nth1, hits give low values): 0.991
normalized growth (locus YDR069C, strain doa4, hits give low values): 0.966
normalized growth (locus YDR101C, strain arx1, hits give low values): 0.881 (active)
normalized growth (locus YDR137W, strain rgp1, hits give low values): 0.854
normalized growth (locus YDR150W, strain NUM1, hits give low values): 0.964
normalized growth (locus YDR159W, strain sac3, hits give low values): 0.989
normalized growth (locus YDR162C, strain NBP2, hits give low values): 0.642 (active)
normalized growth (locus YDR195W, strain ref2): 1.04
normalized growth (locus YDR297W, strain sur2, hits give low values): 0.979
normalized growth (locus YDR318W, strain mcm21, hits give low values): 0.819 (active)
normalized growth (locus YDR334W, strain swr1, hits give low values): 0.98
normalized growth (locus YDR335W, strain msn5, hits give low values): 0.973
normalized growth (locus YDR388W, hits give low values): 0.975
normalized growth (locus YDR392W, strain spt3, hits give low values): 0.476 (active)
normalized growth (locus YDR502C, strain sam2, hits give low values): 0.799 (active)
normalized growth (locus YEL003W, strain gim4, hits give low values): 0.951
normalized growth (locus YEL037C, strain rad23, hits give low values): 0.979
normalized growth (locus YEL061C, strain CIN8 (second series), hits give low values): 0.98
normalized growth (locus YEL061C, strain CIN8, hits give low values): 0.855 (active)
normalized growth (locus YER015W, strain faa2, hits give low values): 0.991
normalized growth (locus YER016W, strain bim1, hits give low values): 0.99
normalized growth (locus YER110C, hits give low values): 0.967
normalized growth (locus YER111C, strain swi4, hits give low values): 0.964
normalized growth (locus YER155C, strain BEM2 (second series), hits give low values): 0.9
normalized growth (locus YER155C, strain BEM2, hits give low values): 0.585 (active)
normalized growth (locus YER167W, strain BCK2, hits give low values): 0.807 (active)
normalized growth (locus YFR010W, strain ubp6, hits give low values): 0.974
normalized growth (locus YGL078C, strain dbp3, hits give low values): 0.916 (active)
normalized growth (locus YGL086W, strain mad1, hits give low values): 0.867 (active)
normalized growth (locus YGL167C, strain pmr1, hits give low values): 0.991
normalized growth (locus YGL173C, strain kem1, hits give low values): 0.979
normalized growth (locus YGL227W, strain vid30, hits give low values): 0.974
normalized growth (locus YGL240W, strain doc1, hits give low values): 0.969
normalized growth (locus YGL248W, strain PDE1, hits give low values): 0.788 (active)
normalized growth (locus YGL253W, strain hxk2, hits give low values): 0.981
normalized growth (locus YGR078C, strain PAC10, hits give low values): 0.708 (active)
normalized growth (locus YGR135W, strain pre9, hits give low values): 0.739 (active)
normalized growth (locus YGR229C, strain SMI1, hits give low values): 0.651 (active)
normalized growth (locus YGR252W, strain gcn5, hits give low values): 0.705 (active)
normalized growth (locus YHR013C, strain ard1, hits give low values): 0.849
normalized growth (locus YHR027C, strain rpn1, hits give low values): 0.989
normalized growth (locus YHR030C, strain SLT2, hits give low values): 0.911 (active)
normalized growth (locus YHR079C, strain IRE1 (second series), hits give low values): 0.816 (active)
normalized growth (locus YHR094C, strain hxt1, hits give low values): 0.961
normalized growth (locus YHR129C, strain ARP1, hits give low values): 0.837 (active)
normalized growth (locus YHR142W, strain chs7, hits give low values): 0.884
normalized growth (locus YHR200W, strain rpn10, hits give low values): 0.977
normalized growth (locus YIL066C, strain RNR3, hits give low values): 0.722 (active)
normalized growth (locus YIL073C, strain SPO22, hits give low values): 0.739
normalized growth (locus YIL125W, strain kgd1, hits give low values): 0.97
normalized growth (locus YIR030C, strain dcg1, hits give low values): 0.945
normalized growth (locus YJL092W, strain hpr5, hits give low values): 0.965
normalized growth (locus YJL095W, strain BCK1 (second series), hits give low values): 0.985
normalized growth (locus YJL095W, strain BCK1, hits give low values): 0.665 (active)
normalized growth (locus YJL115W, strain asf1, hits give low values): 0.991
normalized growth (locus YJL129C, strain trk1, hits give low values): 0.843 (active)
normalized growth (locus YJL134W, strain LCB3, hits give low values): 0.892 (active)
normalized growth (locus YJL154C, strain vps35, hits give low values): 0.984
normalized growth (locus YJL164C, strain tpk1, hits give low values): 0.945
normalized growth (locus YJL166W, strain qcr8, hits give low values): 0.909
normalized growth (locus YJL168C, strain set2, hits give low values): 0.979
normalized growth (locus YJL187C, strain SWE1 (second series), hits give low values): 0.839 (active)
normalized growth (locus YJL187C, strain SWE1, hits give low values): 0.978
